The values below come from PubChem BioAssay (Tox21).

Several values for one entry are separate records, joined by “and”; a condition that tells them apart may be missing. Equal entries are not always repeated. Unmarked numbers belong to inactive results. Results filed as inconclusive are left out. Activity calls are given as the source filed them. Unless noted, the call rests on the fitted dose curve; in most records, active means well fitted curve in the direction sought with a large enough effect in the repeat runs; inconclusive means weak or mixed curves; inactive means no such curve, though single readings can be large; an effect the other way counts as inactive or inconclusive.

The nature of assay [1]: qHTS assay to identify small molecule agonists of the estrogen receptor alpha (ER-alpha) signaling pathway in the presence of an antagonist - cell viability counter screen (AID 1259386).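 Further: series mostly up to about 92 µM; cells exposed to compounds for 22 h at 37 °C before the viability read; nearly all actives have a fitted effect of over 30% in size.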 The method, boiled down: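 Cells are starved of estrogens for 5 days in charcoal-stripped serum, seeded for 24hr and co-treated with ICI-182,780 (10.0nM final) and test compounds. After 22hr at 37C, viability is read as CellTiter-Fluor fluorescence.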
In general terms: Quantitative high-throughput screening tests each substance at several concentrations.

The target in assay [2] is Progesterone receptor (Homo sapiens) (UniProt P06401). The assay is described as follows: qHTS assay to identify small molecule agonists of the progesterone receptor (PR) signaling pathway (AID 1346784; calls by dose curve; further: nearly all actives have a fitted effect of over 30% in size). The method in brief: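 Fluorescence from LiveBLAzer B/G FRET substrate cleavage (2 hr, RT) reported PR activation in PR-UAS-bla HEK 293T cells treated 16 hr at 37C/5% CO2 with compounds; medium contained 2% charcoal-stripped FBS.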

The target is the same in assay [3]. The assay is described as follows: qHTS assay to identify small molecule antagonists of the progesterone receptor (PR) signaling pathway (AID 1346795; active means well fitted inhibition curve with a large enough effect in the signal ratio in the repeat runs, not every such curve was filed as active; the % refers to the signal ratio). The method in brief: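 Fluorescence intensity measured 2 hr after adding beta-lactamase FRET substrate to PR-UAS-bla HEK293T cells that had been co-treated 16 hr with compound and 1 nM R5020 (final concentration) in 2% charcoal-stripped FBS.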

Assay [4] can be described thus: qHTS assay to identify small molecule antagonists of the progesterone receptor (PR) signaling pathway - cell viability counter screen (AID 1346798). Further: series mostly up to about 92 µM; nearly all actives have a fitted effect of over 50% in size. The method in brief:
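CellTiter-Glo luminescence; PR-UAS-bla HEK293T, 3,000 cells/well; compound + R5020, 16 hr, 37C/5% CO2; 30 min RT before read.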

The nature of assay [5]: qHTS assay to identify small molecule agonists of the progesterone receptor (PR) signaling pathway - cell viability counter screen (AID 1346799; calls by dose curve; further: nearly all actives have a fitted effect of over 45% in size). The method in brief: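 In parallel with the beta-lactamase readout, cytotoxicity toward PR-UAS-bla HEK293T cells was measured by CellTiter-Glo luminescence following 16 hr compound incubation in 2% charcoal-stripped FBS medium.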

Assay [6] in a line: qHTS assay to identify small molecule antagonists of the TGF-beta/Smad signaling pathway - cell viability counter screen (AID 1346824). Further: nearly all actives have a fitted effect of over 50% in size. The method, boiled down:
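SBE-bla HEK 293T cells, incubated overnight, then compound plus 0.25 ng/mL TGF-beta1 (stock added) for 5 hr at 37 C. Viability was read in the same wells by CellTiter-Glo luminescence after 30 min at room temperature.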

The nature of assay [7]: qHTS assay to identify small molecule agonists of the TGF-beta/Smad signaling pathway - cell viability counter screen (AID 1346829). Further: top concentration of the series differs between compounds; nearly all actives have a fitted effect of over 45% in size. The method in brief:
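Same-well cytotoxicity: CellTiter-Glo added after the 2 hr room-temperature beta-lactamase substrate step, luminescence measured 30 min later; cells had 5 hr of compound at 37 C.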

Assay [8] is described as follows: qHTS assay to identify small molecule agonists of the TGF-beta/Smad signaling pathway (AID 1346859; active means well fitted activation curve with a large enough effect in the signal ratio in the repeat runs, not every such curve was filed as active; the % refers to the signal ratio; further: series mostly up to about 77 µM). The method in brief:
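After overnight seeding, SBE-bla HEK 293T cells are dosed with compounds in DMSO and kept 5 hr at 37 C, 5% CO2. LiveBLAzer-type FRET substrate is then applied for 2 hr at room temperature.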

For assay [9], the target named is Thyrotropin-releasing hormone receptor (Homo sapiens) (UniProt P34981). Put plainly: qHTS assay to identify small molecule antagonists of the thyrotropin-releasing hormone receptor (TRHR) signaling pathway (AID 1346877; active means well fitted inhibition curve with a large enough effect in the repeat runs, not every such curve was filed as active; further: series mostly up to about 51 µM). The method, boiled down: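 Cells (TRHR-HEK293) are plated and kept 18 h at 37 °C/5% CO2. A calcium-sensitive dye is added for 2 h, compound follows for 5 min at room temperature, and TRH is then given at 1 nM final.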

The target is the same in assay [10]. The assay is described as follows: qHTS assay to identify small molecule agonists of the thyrotropin-releasing hormone receptor (TRHR) signaling pathway (AID 1346891; calls by dose curve;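 further: HEK293 cells expressing TRHR with calcium dye readout; series mostly up to about 58 µM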). The method, boiled down: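 Compounds were tested as agonists at 15 concentrations, in triplicate, on TRHR-Hek293 cells; calcium-sensitive dye fluorescence was recorded for 3 min following addition.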

A short description of assay [11]: Human pregnane X receptor (PXR) small molecule agonists, qHTS cell viability counter screen (AID 1346977). Further: nearly all actives have a fitted effect of over 50% in size. The method in brief:
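Viability counter screen: CellTiter-Fluor signal in PXR-Luc HepG2 cells, 24hr compound exposure, 37C, 5% CO2.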

The nature of assay [12]: Caspase-3/7 induction in HepG2 cells by small molecules, qHTS assay (AID 1346978). Further: nearly all actives have a fitted effect of over 15% in size. The method, boiled down:
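Wild-type HepG2 cells, 2,000/well, settled 5 hr at 37 C and 5% CO2, then compound-treated for 17 hr; caspase-3/7 activity read by luminescent Caspase-Glo 3/7 after 30 min at room temperature.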

Assay [13] is described as follows: Caspase-3/7 induction in CHO-K1 cells by small molecules, qHTS cell viability counter screen (AID 1346979). Further: nearly all actives have a fitted effect of over 35% in size. Further: potency means the concentration at half of the fitted maximal effect. The method, boiled down: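 Viability readout by fluorescence (CellTiter-Fluor) on wild-type CHO-K1 cells exposed for 16hr at 37C and 5% CO2 to compounds delivered in DMSO; reagent incubated 1hr before reading.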
The nature of assay [14]: Caspase-3/7 induction in CHO-K1 cells by small molecules, qHTS assay (AID 1346980). Further: nearly all actives have a fitted effect of over 15% in size. The method, boiled down: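 Wild-type CHO-K1 cells exposed to compounds for 17hr at 37 C, 5% CO2. Caspase-3/7 activity then measured by Caspase-Glo 3/7 luminescence after 30min at room temperature.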
The nature of assay [15]: Caspase-3/7 induction in HepG2 cells by small molecules, qHTS cell viability counter screen (AID 1346981). Further: series mostly up to about 92 µM; nearly all actives have a fitted effect of over 30% in size. The method, boiled down: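 Steps: seed 2,000 HepG2 cells per well; incubate 5 hr at 37 C; pin-add compounds in DMSO; incubate 16 hr; add CellTiter-Fluor; after 1 hr at 37 C and 5% CO2, read fluorescence.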
Assay [16] addresses Nuclear receptor subfamily 1 group I member 2 (Homo sapiens) (UniProt O75469). The assay is described as follows: Human pregnane X receptor (PXR) small molecule agonists, qHTS assay (AID 1346982). Further: nearly all actives have a fitted effect of over 35% in size. Further: potency means the concentration at half of the fitted maximal effect. The method in brief:
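Agonist mode qHTS: PXR-Luc HepG2 cells plated 5 hr before DMSO-dissolved compounds were pinned in, cultured 24 hr at 37 C, 5% CO2; ONE-Glo luminescence readout.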

Assay [17] deals with Nuclear receptor subfamily 1 group I member 2 (Rattus norvegicus) (UniProt Q9R1A7). The assay is described as follows: Rat pregnane X receptor (rPXR) activation by small molecules, qHTS assay (AID 1346983). Further: nearly all actives have a fitted effect of over 20% in size. Conditions: rPXR luciferase reporter cells, One-Glo luminescence, 24 h; active compounds read high. The method, boiled down: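 Cell-based rPXR activation assay: rPXR cells, 2,000 per well, rested 5hr at 37 C, then exposed to compounds in DMSO for 24 hr at 37 C. Luciferase activity read by One-Glo luminescence after 30 min at room temperature.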

Assay [18] addresses Nuclear receptor subfamily 1 group I member 2 (Homo sapiens) (UniProt O75469). The assay is described as follows: CYP3A4 induction through human pregnane X receptor (PXR) by small molecules, qHTS assay (AID 1346984). Further: nearly all actives have a fitted effect of over 40% in size. The method, boiled down:
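Steps: seed DPX-2 cells, 5 hr at 37C; pin-transfer compounds; 24 hr at 37C; add Luciferin-IPA (3uM final), 3 hr at 37C; add One-Glo, 30 min RT; read luminescence.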

Assay [19] has the same target. Put plainly: Human pregnane X receptor (PXR) activation by small molecules, qHTS assay (AID 1346985). Further: nearly all actives have a fitted effect of over 40% in size. The method, boiled down:
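DPX-2 cells (HepG2 co-transfected with a PXR response element and a CYP3A4-promoter luciferase construct) were seeded at 2,000 per well, rested 5 hr at 37C, then exposed to DMSO-dissolved compounds for 24 hr. Activation was read as luciferase luminescence.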

Assay [20] concerns the target Acetylcholinesterase (Homo sapiens) (UniProt P22303). Put plainly: Acetylcholinesterase (AChE) small molecule antagonists: colormetric cell-based qHTS assay (AID 1347395; calls by dose curve; further: nearly all actives have a fitted effect of over 30% in size; further: potency means the concentration at half of the fitted maximal effect). The method, boiled down:
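Homogeneous whole-cell format. SH-SY5Y cells seeded overnight, dosed with compound (30 min, 37 C, 5% CO2), then given DTNB/acetylthiocholine cocktail for 90 min at 37 C; colorimetric signal.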
On the % scale 0 is the no-effect control and ±100 the full control effect.

Nuclear receptor subfamily 1 group I member 2 (Rattus norvegicus), sequence (Q9R1A7 whole entry, looked up): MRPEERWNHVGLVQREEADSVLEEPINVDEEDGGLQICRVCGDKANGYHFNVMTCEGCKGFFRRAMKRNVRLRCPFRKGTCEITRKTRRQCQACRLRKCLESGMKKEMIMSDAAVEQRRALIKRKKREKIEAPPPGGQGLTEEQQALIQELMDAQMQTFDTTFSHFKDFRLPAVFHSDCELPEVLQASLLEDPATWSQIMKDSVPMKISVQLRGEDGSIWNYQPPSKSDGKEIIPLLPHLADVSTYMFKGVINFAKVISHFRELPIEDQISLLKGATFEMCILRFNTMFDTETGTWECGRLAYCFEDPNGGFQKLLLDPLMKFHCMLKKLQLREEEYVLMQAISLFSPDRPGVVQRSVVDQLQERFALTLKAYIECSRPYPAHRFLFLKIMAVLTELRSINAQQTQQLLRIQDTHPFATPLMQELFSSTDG
Acetylcholinesterase (Homo sapiens), sequence (P22303 whole entry, looked up): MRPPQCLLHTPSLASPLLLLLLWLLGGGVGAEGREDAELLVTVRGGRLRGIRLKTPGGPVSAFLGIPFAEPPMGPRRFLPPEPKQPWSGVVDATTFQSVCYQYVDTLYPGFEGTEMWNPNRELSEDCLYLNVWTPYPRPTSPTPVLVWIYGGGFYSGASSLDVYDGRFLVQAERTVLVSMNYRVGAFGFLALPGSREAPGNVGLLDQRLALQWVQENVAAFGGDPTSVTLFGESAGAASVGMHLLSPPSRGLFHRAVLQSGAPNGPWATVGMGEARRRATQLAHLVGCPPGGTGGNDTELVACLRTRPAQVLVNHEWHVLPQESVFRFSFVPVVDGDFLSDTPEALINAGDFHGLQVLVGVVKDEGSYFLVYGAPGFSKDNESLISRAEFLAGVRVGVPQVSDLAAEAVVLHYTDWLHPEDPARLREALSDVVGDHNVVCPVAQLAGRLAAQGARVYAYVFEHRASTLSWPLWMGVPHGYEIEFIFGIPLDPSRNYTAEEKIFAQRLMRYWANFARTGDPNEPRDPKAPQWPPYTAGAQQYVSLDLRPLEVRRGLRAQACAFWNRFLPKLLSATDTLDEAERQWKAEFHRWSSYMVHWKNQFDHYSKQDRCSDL
Thyrotropin-releasing hormone receptor (Homo sapiens), sequence (P34981 whole entry, looked up): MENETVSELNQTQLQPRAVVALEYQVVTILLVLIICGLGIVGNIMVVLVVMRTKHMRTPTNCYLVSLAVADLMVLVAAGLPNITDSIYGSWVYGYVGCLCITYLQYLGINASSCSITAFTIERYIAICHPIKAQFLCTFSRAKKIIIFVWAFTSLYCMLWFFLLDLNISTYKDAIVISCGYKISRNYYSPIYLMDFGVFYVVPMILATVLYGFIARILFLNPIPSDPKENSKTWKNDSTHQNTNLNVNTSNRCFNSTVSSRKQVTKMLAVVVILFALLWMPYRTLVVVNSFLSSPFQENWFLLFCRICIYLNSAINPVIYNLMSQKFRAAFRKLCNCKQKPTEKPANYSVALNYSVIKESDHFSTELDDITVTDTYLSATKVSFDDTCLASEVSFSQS
Nuclear receptor subfamily 1 group I member 2 (Homo sapiens), sequence (O75469 whole entry, looked up): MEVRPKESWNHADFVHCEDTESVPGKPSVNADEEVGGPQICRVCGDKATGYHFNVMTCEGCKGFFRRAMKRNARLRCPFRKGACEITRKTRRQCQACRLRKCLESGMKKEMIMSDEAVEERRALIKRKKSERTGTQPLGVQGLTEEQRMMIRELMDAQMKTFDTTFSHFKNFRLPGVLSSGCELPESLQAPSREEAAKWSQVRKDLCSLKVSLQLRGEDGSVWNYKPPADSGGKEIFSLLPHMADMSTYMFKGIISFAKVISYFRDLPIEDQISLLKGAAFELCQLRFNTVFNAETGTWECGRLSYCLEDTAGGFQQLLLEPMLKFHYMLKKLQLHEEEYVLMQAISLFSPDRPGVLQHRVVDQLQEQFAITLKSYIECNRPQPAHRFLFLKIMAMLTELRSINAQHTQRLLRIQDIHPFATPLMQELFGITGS
Progesterone receptor (Homo sapiens), sequence (P06401 whole entry, looked up): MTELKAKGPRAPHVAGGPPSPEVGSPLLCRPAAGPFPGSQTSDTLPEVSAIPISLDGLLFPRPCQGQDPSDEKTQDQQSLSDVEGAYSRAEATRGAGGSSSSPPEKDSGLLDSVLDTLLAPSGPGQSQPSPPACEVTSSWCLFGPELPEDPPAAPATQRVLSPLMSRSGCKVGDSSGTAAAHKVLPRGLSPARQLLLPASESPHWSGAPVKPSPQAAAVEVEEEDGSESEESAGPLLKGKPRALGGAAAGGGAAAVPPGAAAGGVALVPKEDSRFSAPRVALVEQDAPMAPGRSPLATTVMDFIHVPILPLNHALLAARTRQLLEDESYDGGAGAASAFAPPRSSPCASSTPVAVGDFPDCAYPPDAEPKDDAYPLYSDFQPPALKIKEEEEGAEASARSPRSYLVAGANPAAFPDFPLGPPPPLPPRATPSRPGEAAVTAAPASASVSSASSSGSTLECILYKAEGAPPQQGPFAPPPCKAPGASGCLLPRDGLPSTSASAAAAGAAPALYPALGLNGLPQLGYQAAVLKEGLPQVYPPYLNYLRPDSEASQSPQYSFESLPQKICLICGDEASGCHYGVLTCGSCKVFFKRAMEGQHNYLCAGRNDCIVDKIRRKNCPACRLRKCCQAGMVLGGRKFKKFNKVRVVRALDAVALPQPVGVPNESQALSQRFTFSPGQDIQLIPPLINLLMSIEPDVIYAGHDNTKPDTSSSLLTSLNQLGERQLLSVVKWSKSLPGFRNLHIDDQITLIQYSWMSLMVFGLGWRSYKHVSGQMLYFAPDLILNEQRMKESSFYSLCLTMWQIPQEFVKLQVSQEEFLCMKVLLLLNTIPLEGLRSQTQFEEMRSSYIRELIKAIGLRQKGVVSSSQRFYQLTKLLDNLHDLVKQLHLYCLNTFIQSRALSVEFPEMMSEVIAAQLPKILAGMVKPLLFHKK

For the molecule `CC(C)(C)NCC(O)c1ccccc1Cl` (stereo not drawn), the Potency entry in assay [1], in assay [2], in assay [3], in assay [4], in [5] and in [6] was “inactive” each time. In addition, the Potency entry in assay [7], in assay [9], in [11], in assay [12], in assay [13] and in [14] was “inactive” throughout. The Potency result in assay [15], in [16], in assay [19] and in assay [20] was “inactive” throughout. Also, the result in assay [8], in [10] and in assay [18] was inactive. In assay [17], the max activation was -2.03%.
On to `CC(C)(C)OOC(C)(C)CCC(C)(C)OOC(C)(C)C`, for which the Potency result in assay [1], in assay [2], in assay [3], in assay [4], in assay [5] and in [6] was “inactive” throughout. The Potency result in [7], in assay [9], in assay [11], in assay [12], in assay [13] and in assay [14] was “inactive” each time. In addition, the Potency entry in assay [15], in [16] and in assay [20] was “inactive” throughout. For the same molecule, the outcome in assay [8] and in [10] was inactive.
Regarding `COC1CC(=C(c2cccs2)c2cccs2)C[N+](C)(C)C1` (stereo not drawn), the Potency result in [1], in [2], in assay [3], in [4], in [5] and in [6] was “inactive” in each case. Also, the Potency result in assay [7], in [9], in [11], in [12], in [13] and in [14] was “inactive” throughout. Further, the Potency entry in [15], in assay [16], in [19] and in [20] was “inactive” throughout. Besides, the call in assay [8], in [10] and in assay [18] was inactive. Also, the max activation in assay [17] is -1.69%.
Turning to `CCCC[N+](CCCC)(CCCC)CCCC`, the Potency entry in [1], in assay [2], in assay [3], in assay [4], in assay [5] and in assay [6] was “inactive” in each case. Also, the Potency entry in [7], in assay [9], in assay [11], in [12], in assay [13] and in assay [14] was “inactive” each time. Moreover, the Potency result in assay [15] and in assay [16] was “inactive” each time. Moreover, the call in assay [8] and in assay [10] was inactive. Also, the Potency in assay [20] is 44.7 µM (active).
`O=C(CCl)CCl`: the Potency result in assay [1], in [2], in [3], in assay [4], in assay [5] and in [6] was “inactive” each time. The Potency result in [7], in assay [9], in assay [11], in assay [12], in assay [14] and in [15] was “inactive” in each case. The Potency entry in assay [20] is “inactive”. The result in [8] and in assay [10] was inactive. Besides, the Potency in assay [13] is 50.3 µM (active) and 30.6 µM (active); in assay [16], 56.5 µM (active) and 61.1 µM (active).
In the case of `CC(C)CCON=O`, the Potency entry in assay [1], in assay [2], in assay [3], in [4], in assay [5] and in assay [6] was “inactive” in each case. In addition, the Potency result in [7], in assay [9], in [11], in assay [12], in assay [13] and in [14] was “inactive” each time. For the same molecule, the Potency entry in assay [15], in [16], in assay [19] and in assay [20] was “inactive” in each case. Further, the molecule was called inactive in [8], in assay [10] and in [18]. Also, the max activation in assay [17] is -3.41%.
In the case of `CCSCc1ccccc1OC(=O)NC`, the Potency result in [1], in assay [2], in [3], in [4], in assay [5] and in [6] was “inactive” throughout. Also, the Potency result in assay [7], in assay [9], in [11], in assay [12], in assay [13] and in assay [14] was “inactive” throughout. The Potency entry in [15] and in assay [16] was “inactive” each time. Besides, the call in [8] and in assay [10] was inactive. Also, the Potency in [20] was 10 µM (active).
